Source: the supplement of paper PMC9925115
Structures can show the parent of a compound that is named as a salt. ± gives the uncertainty stated by the source.

Columns and labels:
FLX1 = assay: cell viability z-score within plate (CellTiter-Glo), mean of 3 biological replicates; higher = higher viability relative to plate (less growth inhibition); details: 2 µM; time (hr): 120
Method: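 FLX1 fibrolamellar carcinoma cells (DNAJB1-PRKACA fusion), 600 cells/well in 384-well plates, treated with a Selleck kinase inhibitor library (L1200) at 2 uM for 5 days (120 hr); viability by CellTiter-Glo. A z-score was computed within each plate and averaged over three biological replicates.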

[1] = test system: FLX1 + dox-induced PRKAR1A G325D; assay: difference in log2 fold change of viability vs plate median (dox-induced PRKAR1A G325D minus uninduced); higher = compound less effective when PKA is inhibited; details: concentration: not stated (2 or 5 uM); 5 days
Method: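 For each plate a log2 fold change vs the plate median was derived, and the values without dox were subtracted from those with dox, averaged over three biological replicates.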

Row | Compound | cell viability z-score within plate (FLX1) | difference in log2 fold change of viability [1]
1 | O=C(NOC[C@H](O)CO)c1ccc(F)c(F)c1Nc1ccc(I)cc1F | -1.16 ± 0.84 | -1.04
2 | C[C@@H](Oc1cc(-c2cnn(C3CCNCC3)c2)cnc1N)c1c(Cl)ccc(F)c1Cl | 0.281 ± 0.54 | -0.703
3 | COc1cc2nccc(Oc3ccc(NC(=O)Nc4cc(C)on4)c(Cl)c3)c2cc1OC [Tivozanib (AV-951)] | -0.573 ± 0.16 | -0.0533
4 | CNc1nc(Nc2cnn([C@H]3CCN(C4COC4)C[C@@H]3F)c2Cl)ncc1C(F)(F)F | -0.856 ± 0.51 | -0.177
5 | O=C(Nc1cccc(Cl)c1)Nc1ncc(CCNc2ncnc3ccsc23)s1 [SNS-314 Mesylate] | -2.37 ± 0.38 | -0.153
6 | Cn1cnc2c(F)c(Nc3ccc(Br)cc3Cl)c(C(=O)NOCCO)cc21 [Selumetinib (AZD6244)] | -0.403 ± 0.49 | -1.05
7 | NC(=O)c1ncn([C@@H]2O[C@H](CO)[C@@H](O)[C@H]2O)c1N [AICAR (Acadesine)] | 0.371 ± 0.82 | -0.0733
8 | O=C(NC[C@H](O)CO)c1ccncc1Nc1ccc(I)cc1F | -0.968 ± 0.82 | -1.7
9 | CN1CCN(CCOc2cc(OC3CCOCC3)c3c(Nc4c(Cl)ccc5c4OCO5)ncnc3c2)CC1 [Saracatinib (AZD0530)] | 0.194 ± 0.28 | -1.34
10 | Cc1cc(Nc2cc(N3CCN(C)CC3)nc(/C=C/c3ccccc3)n2)n[nH]1 | 0.628 ± 0.19 | -0.0361
11 | Nc1nc(Nc2ccc(S(N)(=O)=O)cc2)nn1C(=O)c1c(F)cccc1F | -2.24 ± 0.22 | 0.0351
12 | Cc1cc(CS(=O)(=O)c2ccccc2)cc(OCc2ccc(CN3CCC[C@@H]3CO)cc2)c1 | 0.378 ± 0.24 | 0.461
13 | CC(C)NC[C@@H](C(=O)N1CCN(c2ncnc3c2[C@H](C)C[C@H]3O)CC1)c1ccc(Cl)cc1 [Ipatasertib (GDC-0068)] | 1.05 ± 0.14 | 0.54
14 | CNc1nc(-c2ccc3c(N)n[nH]c3c2)cc(N2C[C@@H](C(=O)NC3CCCCC3)CC[C@H]2C)n1 | 0.0251 ± 0.54 | 0.221
15 | O=C1NC(=O)C(c2ccccc2[N+](=O)[O-])=C1Nc1ccc(O)c(Cl)c1 | 0.229 ± 0.58 | -0.00686
16 | N#Cc1ccc2[nH]c(O)c(-c3ccc(CN4CCOCC4)cn3)c2c1 | 0.226 ± 0.62 | 0.199
17 | Cc1[nH]c(/C=C2\C(=O)Nc3ccccc32)c(C)c1CCC(=O)O [Orantinib (TSU-68, SU6668)] | 0.388 ± 0.61 | 0.216
18 | Clc1ccc(Nc2nnc(Cc3ccncc3)c3ccccc23)cc1 [Vatalanib (PTK787) 2HCl] | -0.254 ± 0.59 | 0.168
19 | CN(C)C/C=C/C(=O)Nc1cc2c(Nc3ccc(F)c(Cl)c3)ncnc2cc1O[C@H]1CCOC1 [Afatinib (BIBW2992)] | -0.688 ± 0.67 | -1.66
20 | CNC(=O)c1cccc(-c2ccc3c(N4CCOC[C@@H]4C)nc(N4CCOC[C@@H]4C)nc3n2)c1 [Vistusertib (AZD2014)] | – | 0.675
21 | Cc1ncc(-c2ccnc(Nc3ccc(S(C)(=O)=O)cc3)n2)n1C(C)C | – | 0.632
22 | CN1CCN(C2CCN(C(=O)Nc3cc(Oc4ccc(NC(=O)C5(C(=O)Nc6ccc(F)cc6)CC5)c(F)c4)ccn3)CC2)CC1 [Golvatinib (E7050)] | – | 0.0894
23 | Cc1ccccc1CN1C2=NCCN2C(=O)C2=C1CCN(Cc1ccccc1)C2 [TIC10 Analogue] | – | -0.0375
24 | Nc1nccc(Oc2ccc(NC(=O)c3c[nH]cc(-c4ccc(F)cc4)c3=O)cc2F)c1Cl | – | -0.00105
25 | C[C@H]1[C@H](C)CC[C@]2(C(=O)O)CC[C@]3(C)C(=CC[C@@H]4[C@@]5(C)C[C@@H](O)[C@H](O)[C@@](C)(CO)[C@@H]5CC[C@]43C)[C@H]12 [Asiatic Acid] | – | -0.0847
